The source made the active and inactive calls. How the source made its calls: active means hit-call score of the fitted dose curve at least 0.9, where 1 is the maximum; inactive means score below 0.9.
Each compound was assayed on Monokine induced gamma interferon (MIG), CXCL9 (gene 4283) (assay: BSK_hDFCGF_MIG: BioMAP Diversity Plus: hDFCGF Assay for Monokine induced gamma interferon (MIG) Biomarker Activity (AID 2283063)). Settings: primary human foreskin fibroblasts; actives raise or lower the signal.
Method: BSK_hDFCGF is a cell-based, multiplexed-readout assay that uses foreskin fibroblast, a human skin primary cell, with measurements taken at 24 hours after chemical dosing in a 96-well plate.BSK_hDFCGF_MIG is an assay component measured in the BSK_hDFCGF assay. It measures MIG antibody related to regulation of gene expression using ELISA technology.Data from the assay component BSK_hDFCGF_MIG was analyzed into 1 assay endpoint. This assay endpoint, BSK_hDFCGF_MIG, was analyzed with bidirectional fitting relative to DMSO as the negative control and baseline of activity. Using a type of binding reporter, gain or loss-of-signal activity can be used to understand changes in the signaling as they relate to the gene CXCL9. Furthermore, this assay endpoint can be referred to as a primary readout, because this assay has produced multiple assay endpoints where this one serves a signaling function. To generalize the intended target to other relatable targets, this assay endpoint is annotated to the cytokine intended target family, where the subfamily is chemotactic factor.
The levels of cell surface (or secreted, indicated by the prefix "s") biomarker endpoints were measured by ELISA. Overt cytotoxicity to cells in confluent adherent cultures (all systems other than the BT system) was assessed by measuring total protein levels using sulforhodamine B (SRB) staining in parallel cultures at the time of biomarker measurements, indicated as SRB endpoints. For proliferation assays for adherent cell types, individual cell types are cultured at sub-confluence and relative cell numbers quantified by SRB staining at time points optimized for each system (48 h: 3C and CASM3C systems; 72 h: BT and HDF3CGF systems; 96 h: SAg system). SRB was performed by staining cells with 0.1% SRB after fixation with 10% TCA and reading wells at 560 nm.Viability and proliferation of PBMC (T cells) was quantified by Alamar Blue reduction for the SAg and BT systems. For PBMC viability (referred to as PBMC Cytotoxicity within the assay endpoint names), cells were plated (75,000/well in a 96-well plate) and then chemical samples added for 1 h before addition of activators, SEB and TSST-1 (20 ng/mL final concentration each). Cells were incubated for 90 h. Then, Alamar Blue (20 uL/well) (Invitrogen, Cat DAL1100) was added for 6 h, and the plates were read with a fluorescence microplate reader at 546/580 nm (excitation/emission). For PBMC proliferation, cells were plated and activated as above but incubated for only 16 h prior to addition of Alamar Blue. Plates were read after 6 h.

SMILES	outcome	AC50
CC(C)CCCCCOC(=O)CS	inactive	–
COC(OC)(C(=O)c1ccccc1)c1ccccc1	inactive	–
C=CC(=O)OCCCCCCOC(=O)C=C	–	3.3 µM (active)
CCN1CN(CC)CN(CC)C1	inactive	–
CC=C(C)C(C)=O	inactive	–
CCCCCCCO	inactive	–
C=C(C)C(=O)OCCCCCCCCCCCC	inactive	–
CC(C)C(=O)OCCc1ccccc1	inactive	–
CC(C)c1cccc(C(C)C)c1N	inactive	–
Oc1ccccc1Cc1ccccc1O	inactive	–
C=CC(=O)NCOCCCC	inactive	–
CCc1cccc(C)c1N(C(=O)CS(=O)(=O)O)C(C)COC (stereo not given)	inactive	–
CCCCCCC=O	inactive	–
C=CC(=O)OCC(C)OCC(C)OCC(C)OC(=O)C=C (stereo not given)	–	11.3 µM (active)
CCOC(=O)/C=C\C(=O)OCC	inactive	–
C=CC(=O)OCCCCCCCC(C)C	–	20 µM (active)
CCOC(=O)C1=NN(c2ccc(Cl)cc2Cl)C(C)(C(=O)OCC)C1 (stereo not given)	inactive	–
CCOC(=O)C1=NOC(c2ccccc2)(c2ccccc2)C1	inactive	–
CC/C=C\CCOC(=O)c1ccccc1O	–	20 µM (active)
c1ccc2c(c1)[nH]c1ccccc12	inactive	–

SMILES	outcome	AC50
Nc1nc(N)nc(-c2ccccc2)n1	inactive	–
CCC1(C)C(=O)N(Cl)C(=O)N1Cl (stereo not given)	inactive	–
CC(CCC(=O)O)(c1ccc(O)cc1)c1ccc(O)cc1	inactive	–
O=C(Cl)c1c(Cl)c(Cl)c(C(=O)Cl)c(Cl)c1Cl	inactive	–
C[N+](C)(C)CCCNS(=O)(=O)C(F)(F)C(F)(F)C(F)(F)C(F)(F)C(F)(F)C(F)(F)C(F)(F)C(F)(F)F	inactive	–
CCCCCC1=CCCC1=O	inactive	–
CCCC(C)C(=O)OCC (stereo not given)	inactive	–
O=C(Oc1ccccc1)c1ccccc1C(=O)Oc1ccccc1	inactive	–
CCCCCCCCCCCC(C)=O	inactive	–
CC1(C)CC(O)CC(C)(C)N1[O]	inactive	–
Oc1ccc(/C=C/c2cc(O)cc(O)c2)cc1	inactive	–
c1ccc2sc(SSN3CCOCC3)nc2c1	inactive	–
O=C(O)C(F)(F)C(F)(F)C(F)(F)C(F)(F)C(=O)O	inactive	–
CCCCCCOC(=O)CCCCC(=O)OCCCCCC	inactive	–
C1CNCCN1	inactive	–
C=CCCCCCCCCC=O	inactive	–
Nc1ccc(C(=O)O)cc1	inactive	–
CCNc1nc(NC(C)(C)C)nc(OC)n1	inactive	–
C=CC(=O)NC(C)(C)C	inactive	–
COc1ccc(C(=O)c2ccccc2)c(O)c1	inactive	–

— PubChem BioAssay (EPA / NIEHS)
